# Source: PubChem BioAssay (National Center for Advancing Translational Sciences (NCATS))
# IL-1B inflam inh: inhibitors of inflammasome signaling (IL-1 beta secretion); THP-1 LPS/ATP IL-1B secretion, AlphaLISA, 16 h; active compounds read low; activity change, % at 57.5 µM; 360,000 compounds, 4.7% hits; in the data active = activity change below about -50%; inconclusive = mostly about -30% to -49%; also: % is scaled to controls: 0 for no effect and ±100 for the full control effect
#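 Secreted IL-1B measured by AlphaLISA bead assay after 16 h compound exposure of THP-1 cells; compounds (final up to 57.5 uM) added 1 h before LPS (250 ng/mL) and ATP (1.25 mM) stimulation; lower signal means less secretion.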
# TDP1 block: TDP1 (human) enzyme inhibition | Q9NUW8 | recombinant TDP1, AlphaScreen DNA substrate cleavage | Potency, µM (top dose mostly 130 µM), inactives show at the top dose activity change, negative = inhibition, most hits filed as inhibitors | 350,000 compounds, 0.28% hits | AID 485290; also: potency is read from the fitted curve at half-maximal effect; % is scaled to controls: 0 for no effect and ±100 for the full control effect; nearly all actives have a fitted effect of over 40% in size
# Target sequence (Q9NUW8 whole entry, looked up): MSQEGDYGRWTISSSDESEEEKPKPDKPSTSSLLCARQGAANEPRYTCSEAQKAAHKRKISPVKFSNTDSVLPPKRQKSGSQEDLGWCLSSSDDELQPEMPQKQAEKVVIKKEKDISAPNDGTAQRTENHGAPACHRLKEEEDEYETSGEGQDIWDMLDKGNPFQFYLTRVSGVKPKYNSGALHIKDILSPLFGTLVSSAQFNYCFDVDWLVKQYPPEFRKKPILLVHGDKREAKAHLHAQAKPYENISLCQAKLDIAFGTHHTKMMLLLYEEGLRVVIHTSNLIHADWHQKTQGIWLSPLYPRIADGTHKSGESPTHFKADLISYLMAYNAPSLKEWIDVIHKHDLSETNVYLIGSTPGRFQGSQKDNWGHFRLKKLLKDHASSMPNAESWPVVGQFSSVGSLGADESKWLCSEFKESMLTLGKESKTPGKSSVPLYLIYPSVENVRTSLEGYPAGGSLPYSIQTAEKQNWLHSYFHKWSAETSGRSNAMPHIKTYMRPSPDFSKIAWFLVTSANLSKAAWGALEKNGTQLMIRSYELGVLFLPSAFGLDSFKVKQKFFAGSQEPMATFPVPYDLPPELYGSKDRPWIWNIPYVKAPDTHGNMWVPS
#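 E. coli-derived human Tdp1, 1 nM final. Cpd preinc 15 min RT; substrate 15 nM final, 5 min RT; AS bead mix 10 ug/ml final, 10 min RT. Signal loss = tyrosine-FITC cleavage. No-enzyme wells = max signal.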
# TGFb SMAD3 inh: TGF-b pathway inhibition; Potency, µM (series often up to 46.1 µM), without a hit: top-dose activity, negative = inhibition, most hits filed as inhibitors; 410,000 compounds, 1.2% hits; HepG2 CAGA-GFP TGF-b/SMAD3 reporter, GFP fluorescence, 18 h; TGF-beta stimulated, 500 pg/mL final; AID 588855; also: potency is read from the fitted curve at half-maximal effect; % is scaled to controls: 0 for no effect and ±100 for the full control effect; nearly all actives have a fitted effect of over 65% in size
#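 Inhibition was scored as loss of TGF-beta-induced (500 pg/mL final, 18 hours, 37 degrees C) GFP in HEPG2 cells carrying a CAGA-GFP reporter, in DMEM with 1% FBS. Well GFP was summed per cell; Activity was normalised to unstimulated and stimulated DMSO wells, then concentration-response fitting.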
# DT40 TDP1 CPT: growth inhibition of DT40 Tdp1-/-;hTDP1 cells with camptothecin (screen for TDP1 inhibitors); chicken DT40 Tdp1-/-;hTDP1 cells + 20 nM CPT, ATP luminescence, 48 h; Potency, µM (top dose mostly 46.2 µM), without a hit: at the top dose activity change, negative = growth inhibition, usual class: inhibitors; 420,000 compounds, 12% hits; AID 686979; also: potency is read from the fitted curve at half-maximal effect; % is scaled to controls: 0 for no effect and ±100 for the full control effect; nearly all actives have a fitted effect of over 55% in size
#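 Cell growth measured by CellTiter-Glo luminescence after a minimum 48 h, 37 C compound exposure with 20 nM CPT in Tdp1-knockout DT40 cells stably expressing hTDP1, seeded 400/well; qHTS titration format.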
# HepG2 tox: kills HepG2 cells in TGF-b inhibitor counter-screen; HepG2 CAGA-GFP viability, ATP luminescence, 18 h; Potency, µM (doses to about 46.1 µM), for the others: top-dose activity change, negative = cytotoxicity, usual class: cytotoxic; 410,000 compounds, 0.76% hits; AID 588856; also: potency is read from the fitted curve at half-maximal effect
#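 HepG2 CAGA-GFP cells (1000/well, DMEM with 1% FBS) received compound, then TGF-beta at 500 pg/mL final, and were incubated 18 hours at 37 degrees C. Viability was read by CellTiter-Glo luminescence. Media-only wells were set as complete cell-killing and DMSO as no toxicity.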
# DT40 TDP1 no CPT: qHTS for Inhibitors of human tyrosyl-DNA phosphodiesterase 1 (TDP1): qHTS in cells in absence of CPT; DT40 Tdp1-/- hTDP1 cells, no CPT, ATP luminescence, 48 h; Potency, µM (top dose mostly 46.2 µM), inactives show top-dose activity change, negative = growth inhibition, actives largely listed as inhibitors; 420,000 compounds, 15% hits; AID 686978, 2013; also: potency is read from the fitted curve at half-maximal effect; % is scaled to controls: 0 for no effect and ±100 for the full control effect; nearly all actives have a fitted effect of over 55% in size
#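 Camptothecin absent (DMSO only). Human TDP1-complemented DT40 knockout cells, 400 cells/well, 37 °C for minimum 48 hr; ATP measured via CellTiter-Glo, 30 min dark incubation, luminescence.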
# * = called active by the depositor; ? = inconclusive; . = no result given; [ ] = dose if it differs, or a comment. Sampled rows, rich in hits. Any-hit rate of the full collection: about 19%. Unless noted, calls follow the shape of the dose curve; as a rule, active = well fitted curve in the direction sought with a large enough effect; inconclusive = small, poorly fitted or top-dose-only effect, or another doubt; inactive = no such curve, though single readings can be large; an effect the other way counts as inactive or inconclusive.
SMILES,IL-1B inflam inh,TDP1 block,TGFb SMAD3 inh,DT40 TDP1 CPT,HepG2 tox,DT40 TDP1 no CPT
O=C(N/N=C/c1ccccc1O)C(=O)Nc1ccccn1,67.7,0.0%,-15.5%,13µM*,-31.1%,14.6µM*
CN(C(=O)c1cccc(NC(=O)Cc2ccc(NC(=O)C3CCN(C(=O)c4ccccc4)CC3)cc2)c1)C1CCCCC1,56.5,.,37.2%,23.1µM*,-4.1%,?
Cc1ccc(CSc2nc3ccsc3c(=O)n2Cc2ccccn2)cc1,?,0.0%,?,?,-14.5%,16.4µM*
O=C(CCCn1c(=O)c2sccc2n(Cc2cccc(Cl)c2)c1=O)NCc1ccc2c(c1)OCO2,.,1.8%,?,?,-27.1%,-17.6%
COc1ccccc1CNC(=O)CCc1c(C)nn(-c2ccc(N3CCCCC3)nn2)c1C,.,9.7%,-9.0%,?,-2.5%,25.9µM*
COc1cccc(NC(=O)CCN2CCN(CCO)CC2)c1,.,3.8%[2.28 µM],18.5%,-15.3%,-1.3%,-1.5%
COc1cc(NS(=O)(=O)c2ccc(NC(=S)NC(=O)c3sc4ccccc4c3Cl)cc2)nc(OC)n1,36.8,0.6%,0.5%,7.4%,-15.8%,-17.7%
Cc1cccc(N(CC(=O)NCCSCc2ccc(Cl)cc2)S(C)(=O)=O)c1C,.,.,-20.0%,18.4µM*,-38.9%,25.9µM*
CSC1=NC2(CC(c3ccccc3)Oc3cc(O)ccc32)CC(C)(C)N1 (stereo unspecified),0.6,3.3%,-11.5%,23.1µM*,-39.7%,20.6µM*
O=C(Nc1ccc(F)cc1F)c1cc(CN2CCOCC2)on1,.,1.9%,-4.7%,8.5%,2.4%,6.5%
O=C(N/N=C/c1cc(Br)ccc1O)c1ccncc1,162.3,9.8%,?,4.61µM*,-43.0%,1.64µM*
C[N+]1(CC#CC(O)(c2ccccc2)c2ccccc2)CCCC1,-3.0,5.1%,-1.9%,-19.1%,5.0%,-7.2%
Cc1nn(C(C)(C)C)c(OC(=O)c2ccco2)c1Sc1ccccc1,-6.1,-2.9%,13.7%,-7.7%,-41.6%,?
Cn1c(=O)[nH]c(=O)c2c1nc(Br)n2CCCSc1nc2ccccc2o1,32.5,5.2%,?,?,-48.7%,25.9µM*
C=CCc1c(C)nc2nc(SCC(=O)Nc3ccccc3CC)nn2c1C,.,5.2%,-21.5%,-29.6%,-23.8%,?
CCOC(=O)C1(C)CCN1C(=O)c1ccc(OC)c(C(F)(F)F)c1 (stereo unspecified),21.9,.,-9.8%,?,6.4%,?
Cc1cccc(COc2ncnc3nc[nH]c23)c1,11.6,8.9%,0.5%,?,-7.4%,13µM*
CN1CCc2nc3sc(C(=O)c4ccc(F)cc4)c(N)c3cc2C1,.,5.8%,46.5%,?,-6.3%,?
COc1ccc(C(=O)N2CCN(c3cccc(Cl)c3)CC2)cc1S(=O)(=O)NC1CC1,22.1,0.3%,1.6%,14.6µM*,-4.4%,14.6µM*
Cc1nc(C)c(C(=O)N/N=C/c2cc(Br)ccc2O)s1,118.6,.,?,4.61µM*,-9.2%,3.66µM*
CCc1ccc(C(=O)CC2(O)C(=O)N(CCc3ccccc3)c3ccc(Cl)cc32)cc1 (stereo unspecified),.,.,12.6µM*,18.4µM*,20µM*,16.4µM*
COc1ccc(NC(=O)c2sc3nc4c(cc3c2N)CN(Cc2ccccc2)CC4)cc1OC,.,10.4%,16.7%,-15.2%,2.4%,-21.2%
CCOc1ccc(S(=O)(=O)n2ccc(C)n2)c2ccccc12,-53.3*,5.3%,-24.2%,?,-5.0%,?
Cc1cccc(NC(=S)NNc2ncc(C(F)(F)F)cc2Cl)c1,-13.6,11.5%,?,?,-36.6%,?
COc1ccc(-c2nc3ccccc3n3c(-c4cccc(C)c4)c4c(=O)n(C)c(=O)n(C)c4c23)cc1OC,.,-1.1%,-16.8%,16.4µM*,-1.0%,18.4µM*
SMILES,IL-1B inflam inh,TDP1 block,TGFb SMAD3 inh,DT40 TDP1 CPT,HepG2 tox,DT40 TDP1 no CPT
CC(=O)Nc1ccc(NC(=O)c2nc(S(=O)(=O)Cc3ccc(F)cc3)ncc2Cl)cc1,.,7.0%,2.82µM*,0.731µM*,3.98µM*,0.411µM*
O=C1[C@H](Cc2ccccc2)NCCCC[C@@H](c2ccc(Cl)cc2)N1Cc1ccccc1,-53.1*,.,?,18.4µM*,-68.4%,13µM*
O=C(O)C(Cc1c[nH]c2ccccc12)N1C(=O)c2ccccc2C1=O (stereo unspecified),24.5,0.0%,9.2%,-2.6%,-5.4%,23.7%
O=C(NCc1ccco1)c1ccc2c(c1)N(Cc1ccc(F)cc1)C(=O)c1ccccc1S2=O (stereo unspecified),.,5.8%,-13.6%,?,-25.8%,16.4µM*
COc1ccc(N(C(C)C(=O)N2CCCC2)S(C)(=O)=O)cc1 (stereo unspecified),18.7,.,-1.4%,7.4%,-2.0%,-5.6%
COc1ccc(-c2cc(=O)oc(-c3cccc(C)c3)n2)cc1,0.0,3.8%,-6.1%,?,-14.7%,18.4µM*
Cc1oc(-c2ccccc2)cc1C(=O)NCc1ccncc1,11.5,1.2%,-11.1%,?,-11.4%,?
CCOc1ccc(NC(=S)N(CCCN2CCCC2)Cc2cccn2Cc2ccc(Cl)cc2)cc1,-22.8,5.3%,-20.1%,14.6µM*,-17.9%,?
Cc1nn2c(=O)cc(COC(=O)C(c3ccccc3)c3ccccc3)nc2s1,.,1.9%,?,?,-15.6%,-12.0%
COCCCNC(=O)C1CCN(c2cc(C)nc3c(-c4ccc(Cl)cc4)c(C)nn23)CC1,.,-1.2%,1.6%,-20.4%,2.7%,-19.7%
